Test results as given in PubChem BioAssay (Tox21).
Inconclusive results are not listed. Active and inactive are the calls of the source. Unless noted, the call rests on the fitted dose curve; in most records, active means well fitted curve in the direction sought with a large enough effect in the repeat runs; inconclusive means weak or mixed curves; inactive means no such curve, though single readings can be large; an effect the other way counts as inactive or inconclusive.

Assays:
[1] = qHTS assay for small molecule agonists of the p53 signaling pathway - cell viability (AID 651633; calls by dose curve; further: nearly all actives have a fitted effect of over 30% in size; further: potency means the concentration at half of the fitted maximal effect); conditions: p53RE-bla HCT-116 viability, ATP luminescence, 16 h; series mostly up to 83.3 µM
Outline: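 p53RE-bla cells, seeded at 4,000 per well and rested 5 h at 37 C/5% CO2, received compounds in DMSO for 16 h at 37 C. CellTiter-Glo was then added, and luminescence was read after 30 min at room temperature to gauge cytotoxicity.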

[2] = qHTS assay to test for compound auto fluorescence at 590 nm (red) in HepG2 cells (AID 720674); conditions: HepG2 autofluorescence, red 540/590 nm, 1 h; series mostly up to 91.3 µM
Outline: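 Compound auto-fluorescence is scored relative to Rose Bengal sodium, measured at 540/590 nm in live HepG2 cultures after 1 hr compound contact (37 C, 5% CO2).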

[3] = qHTS assay to test for compound auto fluorescence at 535 nm (green) in HepG2 cells (AID 720675); conditions: green autofluorescence 485/535 nm, 1 h; series mostly up to 91.3 µM
[4] = qHTS assay to test for compound auto fluorescence at 460 nm (blue) in HEK293 cells (AID 720678); conditions: blue autofluorescence 405/460 nm; series mostly up to 91.3 µM; further: potency means the concentration at half of the fitted maximal effect
Outline: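 HEK293 cells (2,000 per well, medium with 10% dialyzed FBS) attached for 4-5 hr at 37C, then received compound and stood overnight at 37C, 5% CO2. Blue fluorescence was read at Ex/Em 405/460 nm and expressed relative to triamterene.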

[5] = qHTS assay to test for compound auto fluorescence at 590 nm (red) in HEK293 cells (AID 720679); conditions: red autofluorescence 540/590 nm; series mostly up to 91.3 µM
Outline: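 HEK293 cells (2,000/well, medium with 10% dialyzed FBS) attached for 4-5 hr at 37C, received 23 nL compound and were incubated overnight at 37C, 5% CO2. Red fluorescence was then read at 540/590nm Ex/Em, referenced to Rose Bengal sodium.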

[6] = qHTS assay to test for compound auto fluorescence at 535 nm (green) in HEK293 cells (AID 720680); conditions: green autofluorescence 485/535 nm; series mostly up to 91.3 µM
[7] = qHTS assay to test for compound auto fluorescence at 460 nm (blue) in HEK293 cell free culture (AID 720681); conditions: cell-free medium, autofluorescence 405/460 nm (blue); series mostly up to 91.3 µM; further: potency means the concentration at half of the fitted maximal effect
Outline: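 Test compounds were pinned into cell-free culture medium (DMEM with 10% FBS) and fluorescence was read directly at Ex/Em 405/460 nm. Signals were expressed as fluorescence equivalents of triamterene, with DMSO vehicle as control.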

[8] = qHTS assay to test for compound auto fluorescence at 535 nm (green) in HEK293 cell free culture (AID 720682); conditions: cell-free medium, green autofluorescence 485/535 nm, active compounds read high; series mostly up to 91.3 µM
Outline: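 Green-channel intensity (Ex/Em 485/535 nm) was recorded from compound-treated wells containing only DMEM with 10% FBS. Fluorescein provided the equivalency standard.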

[9] = qHTS assay to test for compound auto fluorescence at 590 nm (red) in HEK293 cell free culture (AID 720683); conditions: cell-free medium autofluorescence, Ex540/Em590 red; series mostly up to 91.3 µM
Outline: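 Tox21 10K library compounds were pinned into cell-free DMEM with 10% FBS and fluorescence was read at excitation 540 nm. Activity is expressed as Rose Bengal sodium equivalency.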

[10] = qHTS assay to test for compound auto fluorescence at 590 nm (red) in HepG2 cell free culture (AID 720684); conditions: cell-free medium autofluorescence, red 540/590 nm; series mostly up to 91.3 µM
Outline: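 Red fluorescence (540 nm excitation, 590 nm emission) was measured after compound transfer into cell-free MEM supplemented with 10% FBS. Values are equivalencies against Rose Bengal sodium.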

[11] = qHTS assay to test for compound auto fluorescence at 460 nm (blue) in HepG2 cell free culture (AID 720685); conditions: Cell-free culture medium, blue autofluorescence 405/460 nm; series mostly up to 91.3 µM; further: potency means the concentration at half of the fitted maximal effect
Outline: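 Compound (23 nL) or DMSO pinned into cell-free MEM with 10% FBS; blue fluorescence read at 405/460 nm excitation/emission, expressed as auto-fluorescence equivalency to triamterene.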

[12] = qHTS assay to test for compound auto fluorescence at 535 nm (green) in HepG2 cell free culture (AID 720686); conditions: Cell-free medium, green autofluorescence 485/535 nm; series mostly up to 91.3 µM
[13] = qHTS assay to test for compound auto fluorescence at 460 nm (blue) in HepG2 cells (AID 720687); conditions: autofluorescence 405/460 nm, 1 h; series mostly up to 91.3 µM; further: potency means the concentration at half of the fitted maximal effect
Outline: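 Cells (2,000/well in MEM with 10% FBS) attached overnight at 37 C, then were exposed to compound or DMSO for 1 hr at 37 C, 5% CO2. Fluorescence read at Ex/Em 405/460 nm, expressed as triamterene-equivalent signal.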

[14] = qHTS assay for small molecules that induce genotoxicity in human embryonic kidney cells expressing luciferase-tagged ATAD5 (AID 651632); conditions: HEK293T ATAD5-luciferase induction, 16 h; series mostly up to 83.3 µM; further: nearly all actives have a fitted effect of over 15% in size
Outline: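 Reporter cells (HEK293T) express luciferase-tagged ATAD5, a protein that accumulates after DNA damage. Treat 16 hr at 37C/5% CO2, add Amplite, wait 30 min at RT, and read luminescence.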

[15] = qHTS assay for small molecules that induce genotoxicity in human embryonic kidney cells expressing luciferase-tagged ATAD5 - cell viability (AID 651634; calls by dose curve; further: nearly all actives have a fitted effect of over 25% in size; further: potency means the concentration at half of the fitted maximal effect); conditions: HEK293T ATAD5-luc cells viability, CellTiter-Fluor, 15.5 h; series mostly up to 83.3 µM
Outline: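 Seeding of 2,000 HEK293T ATAD5-luciferase cells per well preceded pin-tool compound transfer. Plates sat 15.5 hr at 37C under 5% CO2, then fluorescence was read after 30 min with CellTiter-Fluor.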

[16] = qHTS assay for small molecule disruptors of the mitochondrial membrane potential - cell viability (AID 720634; calls by dose curve; further: nearly all actives have a fitted effect of over 20% in size; further: potency means the concentration at half of the fitted maximal effect); conditions: HepG2 viability, ATP luminescence (CellTiter-Glo), 1 h; series mostly up to 83.2 µM
Outline: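 Measuring cytotoxicity alongside mitochondrial potential, the screen quantified ATP by luminescence in HepG2 cells after 1 hr compound incubation and a 30 min room-temperature CellTiter-Glo step.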

[17] = biological target: Glucocorticoid receptor (Homo sapiens) (UniProt P04150); experiment: qHTS assay to identify small molecule agonists of the glucocorticoid receptor (GR) signaling pathway (AID 720691; active means well fitted activation curve with a large enough effect in the signal ratio in the repeat runs, not every such curve was filed as active; the % refers to the signal ratio); conditions: GR-bla HeLa, beta-lactamase reporter ratio, 18 h; activation: at 62.4 µM (top of the series)
Outline: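 Reporter read-out: fluorescence intensity following 2 h room-temperature LiveBLAzer B/G FRET substrate loading. Prior step: GR-bla HeLa cells held 4 h, then treated 18 h at 37 C.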

[18] = biological target: Glucocorticoid receptor (Homo sapiens) (UniProt P04150); experiment: qHTS assay to identify small molecule antagonists of the glucocorticoid receptor (GR) signaling pathway (AID 720692; active means well fitted inhibition curve with a large enough effect in the signal ratio in the repeat runs, not every such curve was filed as active; the % refers to the signal ratio); conditions: GR-bla HeLa, beta-lactamase FRET ratio, dexamethasone-stimulated, 18 h; series mostly up to 58.5 µM
Outline: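 Dexamethasone (5 nM final) stimulated a stably integrated GRE-beta-lactamase reporter in HeLa cells during 18 h co-incubation with compounds; signal was quantified as fluorescence intensity of B/G FRET substrate after 2 h.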

[19] = qHTS assay for small molecule disruptors of the mitochondrial membrane potential (AID 720635); conditions: HepG2 mitochondrial membrane potential, Mito-MPS dye ratio; series mostly up to 83.2 µM; further: potency means the concentration at half of the fitted maximal effect
Outline: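 HepG2 cells (2,000/well) attached overnight at 37C, then took compound for 1 hr at 37C, 5% CO2. Mito-MPS dye was added for 30 min; fluorescence was read at 490/535 nm (monomers) and 540/590 nm (aggregates).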

Measured: Potency
Tags describe the fitted curve by direction and shape or compound fluorescence and quenching.

Glucocorticoid receptor (Homo sapiens), sequence (P04150 whole entry, looked up): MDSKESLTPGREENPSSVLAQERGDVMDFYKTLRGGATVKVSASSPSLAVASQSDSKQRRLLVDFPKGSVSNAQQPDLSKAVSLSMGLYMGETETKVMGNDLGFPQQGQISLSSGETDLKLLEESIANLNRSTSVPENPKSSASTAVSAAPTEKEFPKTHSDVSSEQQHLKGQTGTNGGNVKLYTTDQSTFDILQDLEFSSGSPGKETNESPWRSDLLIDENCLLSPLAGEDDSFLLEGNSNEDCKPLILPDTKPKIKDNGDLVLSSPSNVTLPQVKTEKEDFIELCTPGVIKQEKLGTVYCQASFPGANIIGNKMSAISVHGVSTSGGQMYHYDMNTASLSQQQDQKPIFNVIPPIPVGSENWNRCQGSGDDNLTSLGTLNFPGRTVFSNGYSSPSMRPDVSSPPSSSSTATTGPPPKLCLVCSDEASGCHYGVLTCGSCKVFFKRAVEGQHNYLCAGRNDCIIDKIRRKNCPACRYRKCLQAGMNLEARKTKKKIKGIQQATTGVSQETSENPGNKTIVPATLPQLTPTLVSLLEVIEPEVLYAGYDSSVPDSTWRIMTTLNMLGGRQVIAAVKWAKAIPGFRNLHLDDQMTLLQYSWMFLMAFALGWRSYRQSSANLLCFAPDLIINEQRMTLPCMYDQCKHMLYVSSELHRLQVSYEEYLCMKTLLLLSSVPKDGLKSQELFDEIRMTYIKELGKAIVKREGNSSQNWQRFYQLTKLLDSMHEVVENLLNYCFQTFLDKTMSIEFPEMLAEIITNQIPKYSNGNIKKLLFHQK

CCCCCCCCCCCC(=O)NCCCN(C)C
active: [1] 27.3 µM
not listed: [14] | [15] | [16] | [17] | [18] | [19]
inactive: all other assays above

CCN(CCC#N)c1ccc(N=Nc2c(Cl)cc([N+](=O)[O-])cc2Cl)cc1
active: [15] 54.5 µM | [16] 19.3 µM
not listed: [1] | [5] | [12] | [19]
inactive: all other assays above

OCCN(CCO)c1nc(N2CCCCC2)c2nc(N(CCO)CCO)nc(N3CCCCC3)c2n1
active: [4] 12.6 µM [fluorescent] | [7] 12.6 µM | [11] 12.6 µM [fluorescent] | [13] 12.6 µM [fluorescent]
inactive: [14] | [2] | [5] | [6] | [8] | [9] | [10] | [12]

CCCN(CCC)c1c([N+](=O)[O-])cc(C(F)(F)F)c(N)c1[N+](=O)[O-]
active: [19] 4.31 µM
not listed: [1] | [15] | [16] | [17] | [18]
inactive: all other assays above

CSc1ccc2c(c1)C(N1CCN(C)CC1)Cc1ccccc1S2 (stereo not given)
not listed: [1] | [3] | [5] | [15] | [17] | [18] | [19]
inactive: all other assays above

Cc1ccc2oc(CN(Cc3ccccc3)C(=O)Nc3c(F)cc(F)cc3F)c(-c3ccc(Cl)cc3)c2c1
active: [19] 18.7 µM
not listed: [1] | [16]
inactive: all other assays above

CC(C)(C)c1ccc(C(=O)CCCN2CCC(OC(c3ccccc3)c3ccccc3)CC2)cc1
not listed: [1] | [12] | [14] | [17] | [18] | [19]
inactive: all other assays above

[Cl][Au]([Cl])[Cl]
active: [1] 68.6 µM | [15] 30.6 µM
not listed: [3] | [13] | [14] | [17] | [18] | [19]
inactive: all other assays above

Oc1ccc(N=Nc2ccccc2)cc1
active: [19] 3.1 µM
not listed: [3] | [5] | [14] | [15] | [16] | [17] | [18]
inactive: all other assays above

CN1CCC(Nc2ncc3ncnc(Nc4ccc(F)c(Cl)c4)c3n2)CC1
active: [13] 12.6 µM [fluorescent]
not listed: [4] | [7] | [11] | [14] | [17] | [18] | [19]
inactive: all other assays above

CC/C(=C(\c1ccc(O)cc1)c1ccc(OCCN(C)C)cc1)c1ccccc1
active: [15] 61.3 µM | [19] 24.4 µM
not listed: [1] | [16] | [17] | [18]
inactive: all other assays above

CCCCCCCCCCCCCCCC(=O)OC[C@H](O)[C@H]1OC(=O)C(O)=C1O
not listed: [1] | [16] | [17] | [18]
inactive: all other assays above

C[n+]1cc2c3c(ccc2c2ccc4cc5c(cc4c21)OCO5)OCO3
active: [15] 11.9 µM | [19] 8.41 µM
not listed: [1] | [16] | [17] | [18]
inactive: all other assays above

O=[N+]([O-])c1cc([N+](=O)[O-])c2ccc(S(=O)(=O)O)cc2c1O
active: [15] 21.6 µM
not listed: [14] | [16] | [17] | [18]
inactive: all other assays above

OCCCCCCCCCCCCBr
active: [19] 62.1 µM
not listed: [1] | [3] | [12] | [15] | [16] | [18]
inactive: all other assays above

C[C@H]1[C@H]2CC[C@H]3[C@@H]4CC=C5C[C@@H](N(C)C)CC[C@]5(C)[C@H]4CC[C@]23CN1C
not listed: [1] | [12] | [16]
inactive: all other assays above

Fc1ccc([C@@H]2CCNC[C@H]2COc2ccc3c(c2)OCO3)cc1
not listed: [1] | [5] | [15] | [16] | [18] | [19]
inactive: all other assays above
